# In ChEMBL document CHEMBL3433997, “St. Jude Leishmania screening dataset” (2016):
# Experiments:
# Type in all cases: functional
# [1] = target: Solute carrier family 2, facilitated glucose transporter member 1 (Homo sapiens) (UniProt P11166); test: ST_JUDE_LEISH: Cytotoxicity at 2uM final concentration against transgenic Leishmania Mexicana promastigotes LmGLUT1 that are glucose transport deficient and complemented with the human glucose transporter GLUT1. Activity is measured by DNA content using SYBR green in vitro
# Solute carrier family 2, facilitated glucose transporter member 1 (Homo sapiens), sequence (P11166 whole entry): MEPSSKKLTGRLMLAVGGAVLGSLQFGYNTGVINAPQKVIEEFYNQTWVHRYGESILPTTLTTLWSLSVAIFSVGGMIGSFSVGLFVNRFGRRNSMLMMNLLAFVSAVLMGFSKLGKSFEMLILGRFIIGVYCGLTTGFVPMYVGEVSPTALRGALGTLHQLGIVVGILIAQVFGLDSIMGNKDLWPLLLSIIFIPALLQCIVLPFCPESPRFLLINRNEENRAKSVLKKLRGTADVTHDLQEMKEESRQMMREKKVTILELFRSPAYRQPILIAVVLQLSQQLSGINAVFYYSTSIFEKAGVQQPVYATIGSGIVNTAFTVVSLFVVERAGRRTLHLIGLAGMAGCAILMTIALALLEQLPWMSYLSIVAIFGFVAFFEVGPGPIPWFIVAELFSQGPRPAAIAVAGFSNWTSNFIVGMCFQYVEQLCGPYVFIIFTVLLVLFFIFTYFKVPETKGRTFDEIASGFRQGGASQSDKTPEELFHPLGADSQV
# [2] = target: Hexose transporter 1 (Plasmodium falciparum) (UniProt O97467); test: ST_JUDE_LEISH: Cytotoxicity at 2uM final concentration against transgenic Leishmania Mexicana promastigotes LmPfHT that are glucose transport deficient and complemented with the Plasmodium falciparum hexose transporter. Activity is measured by DNA content using SYBR green in vitro
# [3] = target: Glucose transporter (Leishmania mexicana) (UniProt O61059); test: ST_JUDE_LEISH: Cytotoxicity at 2uM final concentration against transgenic Leishmania Mexicana promastigotes LmGT2 that are glucose transport deficient and complemented with the L. Mexicana glucose transporter 2. Activity is measured by DNA content using SYBR green in vitro
Structure (SMILES),inhibition [1],inhibition [2],inhibition [3]
CCNc1cc(C)nc(Nc2ccc(NS(=O)(=O)c3ccccc3)cc2)n1,17.8%,11%,5.64%
Cc1cc(C)c2cc(CNCCCNc3nc4ccccc4[nH]3)[nH]c2c1,1.11%,0.15%,2.91%
N=C(N)c1ccc(NC(=O)c2cc(Sc3ccc(O)c(C(=O)Nc4ccc(C(=N)N)cc4)c3)ccc2O)cc1,9.7%,10.9%,4.34%
Cc1cc(N[C@@H](CC(C)C)C(=O)NCCOc2ccccc2)nc(Nc2ccccc2)n1,6.84%,2.42%,1.29%
O=C(NC1CCN(Cc2ccc(Cl)cc2)CC1)c1cn(-c2ccccc2)nc1-c1cccnc1,1.12%,0.95%,1.49%
CC(C)c1nc(N2CCN(C(=S)NCc3ccccc3)CC2)c(C#N)c2c1COC(C)(C)C2,-0.1%,0.47%,0.22%
CN(CCCN(C)c1cc(NC(=O)c2cccc(F)c2)ccn1)Cc1cccc(O)c1,-2.2%,0.99%,-0.68%
C[C@H](NC(=O)c1c(OC2CN(C(c3ccccc3)c3ccccc3)C2)c(-c2ccccc2)nc2ccccc12)C1CCCCC1,2.01%,0.08%,0.33%
Cc1cc(-c2cccc(CNC3CCCC3)c2)ccc1S(=O)(=O)NCCN1CCCC1,5%,3.43%,6.24%
CCNc1cc(C(=O)N[C@@H](Cc2ccccc2)[C@H](O)CNC2C3CC4CC(C3)CC2C4)cc(N2CCCCS2(=O)=O)c1 (stereo partly specified),0.69%,0.88%,-1.02%
COc1cccc(C(=O)Nc2ccc(Nc3nc(C)cc(N4CCCCC4)n3)cc2)c1OC,1.99%,2.75%,0.19%
OCC1CCN(Cc2ccc(-c3cccc(-c4nc5cc(C(F)(F)F)ccc5[nH]4)c3)cc2)CC1,-1%,1.12%,7.35%
